# “And” between values parts separate entries of the source, which are not always exact repeats. Identical values can stand only once. The whole screen tested about 350,000 compounds, of which about 990 (0.28%) were called active. About 2% were inconclusive and are not listed. Calls follow the shape of the dose curve; as a rule, active = well fitted inhibition curve with a large enough effect; inconclusive = small, poorly fitted or top-dose-only effect; inactive = no such curve, though single readings can be large or run the other way. The full list was thinned out, with actives kept by preference. The source holds several records for some structures; these can differ, active in one and inactive in another.
# Molecular target: Tyrosyl-DNA phosphodiesterase 1 (Homo sapiens) (UniProt Q9NUW8)
# Sequence (Q9NUW8 whole entry, looked up): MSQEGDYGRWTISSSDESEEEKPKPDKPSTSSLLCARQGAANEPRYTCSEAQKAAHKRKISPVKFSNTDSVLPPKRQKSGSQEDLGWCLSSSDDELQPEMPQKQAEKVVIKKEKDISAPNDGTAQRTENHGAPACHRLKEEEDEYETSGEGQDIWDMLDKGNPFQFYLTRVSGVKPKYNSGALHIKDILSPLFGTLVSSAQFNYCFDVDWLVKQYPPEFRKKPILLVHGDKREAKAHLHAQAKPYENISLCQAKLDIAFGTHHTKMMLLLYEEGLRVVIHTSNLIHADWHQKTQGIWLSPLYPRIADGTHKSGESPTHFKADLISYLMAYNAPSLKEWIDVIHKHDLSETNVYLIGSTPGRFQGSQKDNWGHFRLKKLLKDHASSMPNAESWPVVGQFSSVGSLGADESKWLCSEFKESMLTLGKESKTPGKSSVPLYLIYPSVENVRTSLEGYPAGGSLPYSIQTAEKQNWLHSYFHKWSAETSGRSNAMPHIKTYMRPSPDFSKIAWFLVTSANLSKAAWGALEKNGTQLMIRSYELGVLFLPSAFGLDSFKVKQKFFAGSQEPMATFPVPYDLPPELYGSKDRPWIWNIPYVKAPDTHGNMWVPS
# Test: qHTS Assay for Inhibitors of Tyrosyl-DNA Phosphodiesterase (TDP1); also: nearly all actives have a fitted effect of over 40% in size
# Conditions: recombinant TDP1, AlphaScreen DNA substrate cleavage; series mostly up to 130 µM; activity change, negative = inhibition: at the top concentration
# Source text: NIH Molecular Libraries Probe Production Network [MLPCN]
# NIH Chemical Genomics Center [NCGC]
# Assay Provider: Yves Pommier and Christophe Marchand, National Cancer Institute
# Assay Title: qHTS Assay for Inhibitors of Tyrosyl-DNA Phosphodiesterase (TDP1); also: nearly all actives have a fitted effect of over 40% in size
# Human tyrosyl-DNA phosphodiesterase I (Tdp1) is a rational anticancer target because this enzyme is involved in the repair of DNA lesions created by the trapping of human DNA topoisomerase I (Top1) following treatment by anticancer agents such as camptothecins. Recombinant Tdp1 was expressed and purified from E. coli in the laboratory (Anthony et al, Nucleic Acids Research, 2007, Vol. 35, 4474-4484). A Tdp1 DNA substrate bearing a 5' biotin and a 3' phospho-tyrosine was obtained by custom synthesis. This oligonucleotidic DNA substrate was subsequently coupled to a fluorescein isothiocyanate (FITC) group via the free amino group present on the phospho-tyrosine. Tdp1 was screened against the NCGC small molecule library using the AlphaScreen (AS) detection method in which a streptavidin donor AS bead is bound at the 5' end and an anti-FITC AS acceptor bead is bound at the 3' end of the DNA oligonucleotidic substrate. In the presence of Tdp1, the enzyme cleaves the tyrosine-FITC group, leaving a 3' end phosphate on the DNA substrate. This cleavage reaction results in a loss of signal in AS.
# [1] 3 ul of buffer is dispensed in columns 3 & 4 as negative control (no enzyme and maximum signal),
# [2] 3 ul of enzyme (1 nM final) is dispensed in columns 1,2, 5-48,
# [3] 1 ul of substrate (15 nM final) is dispensed throughout the plate,
# [4] 1 ul of AS donor/acceptor bead mix (10 ug/ml final) is dispensed throughout the plate
# 3 ul of Tdp1 enzyme is dispensed to 1536-well Kalypsys black solid bottom plates. Compounds and controls (23 nl) are transferred via Kalypsys Pin Tool. The plates are incubated for 15 min at room temperature, and then 1 ul of substrate is added to start the reaction. After 5 min incubation at room temperature, 1 ul of AS donor/acceptor bead mix is added and the plates are further incubated for 10 min at room temperature. The detection is then performed on a PerkinElmer Envision reader.
# % is scaled to controls: 0 for no effect and ±100 for the full control effect; potency is read from the fitted curve at half-maximal effect.
SMILES,Potency,"activity change, negative = inhibition"
CCCCC/C=C\C/C=C\C/C=C\CCCCCCC(=O)NCCO,inactive,–
S=P(c1ccccc1)(c1ccccc1)c1c(-c2ccccc2)[nH]c2ccccc12,–,1.74% (inactive)
CC(=O)[O][Sn]([c]1ccccc1)([c]1ccccc1)[c]1ccccc1,–,6.23% (inactive)
Nc1ccc(-c2ccc(N)c(N)c2)cc1N,–,19.3% (inactive)
CC(C)Nc1nc(Cl)nc(NC(C)C)n1,inactive and 28.2 µM (active),–
CN(C)C[C@H]1CCCC[C@]1(O)c1cccc(O)c1,–,-0.328% (inactive)
CC(=O)CC(C)C,–,15.5% (inactive)
CCCCCCCCCCCCN=C(N)N,–,0.984% (inactive)
O=C1CCc2cccc3c2N1CC3,–,4.92% (inactive)
O=C(O)c1cc[c]([Sb](=[O])([OH])[OH])cc1[N+](=O)[O-],1.58 µM (active),–
CN1[C@H]2CC(OC(=O)[C@@H](CO)c3ccccc3)C[C@H]1[C@H]1O[C@H]12 (stereo not given in full),–,5.13% [at 21 µM] (inactive)
Cc1cccc2c3c(ccc12)C1=C(C(=O)C3=O)C(C)CO1 (stereo not given),–,22.4% (inactive)
O=NO,inactive,–
CCCCC/C=C\C/C=C\C/C=C\C/C=C\CCCCCC(=O)NCCO,inactive and 39.8 µM (active),–
CCC(CCC(C)C1CCC2C3CC=C4CC(O)CC[C@@]4(C)C3CC[C@@]12C)C(C)C (stereo not given in full),–,5.38% (inactive)
CCN(CC)c1nc(C)cc(OP(=S)(OC)OC)n1,–,8.2% (inactive)
CC(CCC(=O)O)C1CCC2C3C(O)C[C@@H]4CC(O)CC[C@@]4(C)C3CC[C@@]12C (stereo not given in full),inactive,–
CC(C)(O/N=C(\C(=O)N[C@@H]1C(=O)N2C(C(=O)[O-])=C(C[n+]3ccccc3)CS[C@@H]12)c1csc(N)n1)C(=O)O,12.6 µM (active),–
C[C@@H]1C[C@H]2CC[C@H](O2)[C@H](C)C(=O)O[C@@H](C)C[C@@H]2CC[C@@H](O2)[C@@H](C)C(=O)O[C@H](C)C[C@H]2CC[C@H](O2)[C@H](C)C(=O)O[C@@H](C)C[C@@H]2CC[C@@H](O2)[C@@H](C)C(=O)O1,–,8.2% (inactive)
C=CC#N,–,-7.61% (inactive)
